Only some compounds are listed: those with a hit (about 5.7% of all), similar ones and a draw of the others.
MPTP inh: blocks calcium-induced mitochondrial swelling; isolated mouse mitochondria, Ca2+ swelling absorbance, 30 min; inhibition, % at 10 µM; actives 1.4% (n = 360,000);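 active = inhibition of 50% or more, scaled per plate between neutral and stimulator controls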;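 also: 0% = DMSO wells given calcium and 100% = 1 mM EGTA wells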
Myeloid diff MLP: promotes myeloid progenitor differentiation | ER-HoxA9 myeloid progenitors, lysozyme-GFP differentiation, flow cytometry | calls only at 10 µM | actives 1% (n = 360,000) | AID 624256;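 active = normalized GFP-positive differentiation at or above the plate's own cutoff, the solvent-only control mean plus 3 SD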;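 also: cells exposed to compound for four days before flow analysis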
NR3A LBD binder: NR3A (human) ligand-binding domain modulation | NR3A LBD differential scanning fluorimetry, Tm shift; 0% = protein alone, 100% = glycine-bound protein | AID 1259313 | actives 2.5% (n = 340,000) | Tm shift relative to glycine control, % at 25 µM;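 active = melting temperature shift of at least 10% of the positive control shift, at one fixed dose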
rCAG binder: molecules binding r(CAG) RNA repeats; r(CAG) RNA repeat, TO-PRO-1 dye displacement fluorescence; inhibition, % at 3 µM; actives 1.3% (n = 370,000);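 active = inhibition above the plate cutoff, the mean of all test compounds on that plate plus 3 SD, cut at about 35% in these data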;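 also: 0% = DMSO alone and 100% = 100 µM mitoxantrone as full dye displacement; higher means more dye released from RNA so lower well fluorescence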
FAS-TE inh: blocks the thioesterase domain of human fatty acid synthase | recombinant FAS-TE, OMFH fluorogenic substrate, fluorescence endpoint | inhibition, % at 15 µM | AID 602261 | P49327 | actives 0.67% (n = 360,000);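 active = compounds whose normalised, plate-corrected inhibition of enzyme fluorescence in the single-dose primary screen is 50% or more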;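 also: 0% = DMSO with enzyme and 100% = substrate without enzyme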
The depositor's hits bear a star; i = inactive; ? = inconclusive; . = no result given; + = active, no number.

SMILES | MPTP inh | Myeloid diff MLP | NR3A LBD binder | rCAG binder | FAS-TE inh
CCOc1ccc(C(=O)Nc2ccc(NC(=O)c3ccccc3)cc2)cc1Br | 1 | i | 29* | 2 | 1
COc1ccc(-c2cccc3c4c([nH]c23)[C@@H]2C[C@H]3[C@@H](C(=O)N2CC4)[C@H](C)ON3C)cc1 | . | . | . | 5 | .
Cc1ccc(Cn2c(=O)sc3ccccc3c2=O)cc1 | 2 | i | 11* | -1 | 36
O=C(O)c1ccc(NC2=C(Cl)C(=O)c3ccccc3C2=O)cc1 | 7 | i | -2 | 2 | 23
Cc1c(CCC(=O)NCCCCCC(=O)O)c(=O)oc2cc3occ(-c4ccccc4)c3cc12 | 8 | i | -3 | 10 | 6
Cc1cc(NS(=O)(=O)c2ccc(NC(=O)Nc3cccc(Cl)c3)cc2)no1 | 11 | i | 21* | 68* | -5
Cc1nonc1CN(C)C(=O)c1cc(COc2ccc(F)cc2Cl)on1 | 0 | ? | 1 | -5 | 18
CCCC(=O)c1ccc(N2CCN(C(=O)c3ccccc3)CC2)c(F)c1 | 2 | i | 0 | -8 | 1
NS(=O)(=O)c1cccc(NC(=O)COC(=O)CC2CC3CCC2C3)c1 (stereo not given) | -1 | i | -2 | 0 | -3
CN1CCN(S(=O)(=O)c2cccs2)CC1 | -2 | i | -1 | 1 | -3
O=C(N/N=C/c1ccc(O)cc1)c1cc(-c2ccc3c(c2)OCO3)n[nH]1 | -16 | i | 28* | 7 | -4
O=C(CCN1C(=O)/C(=C/c2cccs2)SC1=S)Nc1ccccc1O | 10 | i | 15* | 10 | -2
Cc1occc1C(=O)/C(C#N)=C/c1ccc(O)c(Br)c1 | 48 | i | -6 | 5 | -4
O=C(c1ccc(N2CN(C(=O)c3ccco3)c3nc4ccccc4nc32)cc1)N1CCOCC1 | 0 | + | -3 | 4 | 12
COc1ccc(/C=C/C=C2\NC(=S)NC2=O)cc1 | -2 | + | -9 | 10 | -6
O=S(N1CCc2ccccc21)C12CC3CC(CC(C3)C1)C2 (stereo not given) | 2 | + | -2 | -7 | 16
CCCCCCCC(=O)NNC(=O)c1c(O)c2ccccc2n(CC)c1=O | 5 | + | -11 | -4 | 4
Cc1cc2ncn(/N=C/c3ccc([N+](=O)[O-])o3)c2cc1C | 1 | . | 10* | 4 | 3
COCC(=O)N(C)C[C@H]1N[C@@](Cc2ccccc2)(C(=O)OC)[C@H]2C(=O)N(Cc3ccccc3)C(=O)[C@@H]12 | 0 | i | -1 | 1 | -6
Cc1cc(NC(=O)c2ccc3c(c2)OCCO3)ccc1NC(=O)c1cc2ccccc2o1 | 1 | i | 15* | 5 | 27
COc1ccccc1C(=O)Nc1sc2c(c1C#N)CCC2 | 0 | i | 5 | . | 3
CC(C)(CO)NCC(=O)Nc1cc(C(F)(F)F)cc(NC(=O)CNC(C)(C)CO)c1Cl | 1 | i | -1 | -2 | -13
C/C(=N\Nc1ccccc1)c1cccc(N)c1 | 2 | i | -1 | 6 | 5
O=C(C(=O)N1CCC(CNC(=O)C2COc3ccccc3O2)CC1)c1cccs1 (stereo not given) | . | . | . | 1 | .
COc1ccc(NC(=O)CSc2n[nH]c(-c3ccco3)n2)cc1 | 0 | + | -6 | 0 | -6
SMILES | MPTP inh | Myeloid diff MLP | NR3A LBD binder | rCAG binder | FAS-TE inh
Cc1ccc(C(=O)N2CCNC(=O)C2CC(=O)Nc2ccccc2)cc1 (stereo not given) | 0 | i | -26 | -1 | 0
O=[N+]([O-])c1cncc2[nH]cnc12 | . | . | . | 3 | .
O=c1oc(Cl)c(Cl)c2ccccc12 | 1 | i | 1 | 2 | 92*
COc1c(C)cc(C(=O)C2CCCN(C(=O)c3cccc(-n4cccn4)c3)C2)cc1C (stereo not given) | 1 | i | 2 | -5 | -4
CC(=O)Nc1cccc(N=NN2CCOCC2)c1 | 0 | i | 0 | -2 | -4
O=C(N/N=C/c1cccc(O)c1)c1ccc(NC(=O)c2cccc([N+](=O)[O-])c2)cc1 | 2 | i | 27* | 14 | 9
CCn1c(-c2ccc[nH]c2=O)nc2ccccc21 | -1 | + | 0 | 0 | -8
COC(=O)C1=C(C)N(Cc2cccc(C(F)(F)F)c2)C(=NCC2CC2)NC1c1ccccc1C(F)(F)F (stereo not given) | . | . | . | 3 | .
COc1ccccc1CC(=O)N1CCN(c2cccc(Cl)c2)CC1 | -1 | i | 4 | -2 | 3
O=C(CCn1c(=O)oc2cc(Cl)ccc21)Nc1ccc(N2CCOCC2)cc1 | -2 | + | 1 | 3 | -2
Cc1ccc2nc(/C(C#N)=C/c3ccccc3C(=O)O)[nH]c2c1 | -1 | i | -1 | 11 | -6
CCOC(=O)c1ccc(NC(=O)Cn2nnc(-c3ccccc3C)n2)cc1 | 34 | i | 13* | 2 | 35
O=C(Nc1ccccc1)Nc1ccc(Oc2cccnc2)nc1 | 9 | i | -17 | 4 | -6
Cc1csc(NC(=O)CSc2nc(=O)[nH]c3c2CCCC3)n1 | 0 | i | 0 | -1 | -6
COc1cccc(Nc2nc(-c3ccccc3)nc3ccccc23)c1 | 3 | i | 37* | 22 | 30
CCOC(=O)c1cncc(C#CCO)c1 | 1 | i | 3 | 2 | -6
COc1cc2c(cc1NC(=O)c1cccc(S(=O)(=O)N(C)C)c1)oc1ccccc12 | 0 | ? | 14* | 13 | 41
COc1ccc(C(=O)Oc2c(CN3CCOCC3)cc(Cl)c3cccnc23)cc1 | -11 | . | -2 | -2 | 10
CCCNC(=O)c1cc(C2CCCCN2C(=O)OCC(C)C)on1 (stereo not given) | 0 | i | . | -2 | -10
COC(=O)C1CCN(C(c2ccc(OC)c(OC)c2)c2sc3nc(C)nn3c2O)CC1 (stereo not given) | -2 | i | 13* | 2 | -4
CCCCN1CC(COCc2ccccc2)Oc2cccc(Oc3ccc(SC)c(C)c3)c2S1(=O)=O (stereo not given) | . | . | . | 4 | .
COC(=O)[C@H](CC(C)C)N(CCc1cn(Cc2ccccc2)nn1)S(=O)(=O)c1ccccc1Br | . | . | . | 2 | .
Nc1ccc2c(c1)C(=NO)c1cc([N+](=O)[O-])ccc1-2 | 1 | ? | 28* | 11 | -43
O=C(/C=C/c1cccnc1)c1ccccc1O | 0 | i | 15* | 1 | 0
O=C(CCn1nnc(-c2cccs2)n1)N1CCCCC1 | . | . | . | 1 | .
CCCCCCC1CC(CSc2ncn[nH]2)OC1=O (stereo not given) | -1 | i | 15* | -3 | -75
O=C(CC1SC(=NCCc2ccccc2)N(/N=C/c2cccs2)C1=O)Nc1ccc(Cl)cc1 (stereo not given) | -12 | i | 21* | 8 | 27
COc1ccc(/C=N/NC(=O)c2nnn(-c3nonc3N)c2CN(C)c2ccccc2)cc1 | 0 | i | 24* | -1 | 18
Cc1ccccc1NC(=O)c1ccc(NS(=O)(=O)c2cc(C(C)(C)C)cc(C)c2C)cc1 | 1 | ? | 13* | 11 | 35
Cc1ccc(C(=O)OCC(=O)Nc2ccc(N(C)C)cc2)cc1NC(=O)c1ccco1 | -1 | i | 15* | 4 | -3
